A selection: hits, their analogues and other compounds. The true share with any hit is near 19%.
Pf growth 48h – inhibits P. falciparum growth in the first generation, 48 h | P. falciparum luciferase growth in erythrocytes, 48 h | Potency, µM (titrated, usually from 28.7 µM), for the others: top-dose activity change, negative = inhibition, most hits filed as inhibitors | 310,000 compounds, 5.9% hits; also: potency is read from the fitted curve at half-maximal effect; % is scaled to controls: 0 for no effect and ±100 for the full control effect
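Firefly luciferase activity from engineered P. falciparum reports growth; inhibitors lower the luminescent signal. Cultures contained 2% hematocrit erythrocytes at 0.1% final parasitemia.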
AMA1-RON2 inh – AMA1-RON2 (P. falciparum) interaction inhibition; AlphaScreen AMA1-biotinylated RON2 peptide binding; Potency, µM (top dose mostly 58.2 µM), inactives show top-dose activity change, negative = inhibition, actives largely listed as inhibitors; 360,000 compounds, 0.2% hits;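 also: potency is read from the fitted curve at half-maximal effect; 0% = vehicle wells and -100% = peptide control; nearly all actives have a fitted effect of over 45% in size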
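AMA1 (3D7) with his tag at 25 nM final met compounds first, then biotinylated RON2 peptide at 25 nM; detection used donor plus acceptor beads, 10 µg/mL apiece, read by AlphaScreen after 30 min at room temperature.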
Pf growth 96h – inhibits malaria parasite growth, 96 h; 320,000 compounds, 6.9% hits; Potency, µM (highest dose often 28.7 µM), without a hit: at the highest dose activity change, negative = inhibition, most hits filed as inhibitors; AID 504834; P. falciparum luciferase reporter growth, 96 h; also: potency is read from the fitted curve at half-maximal effect; % is scaled to controls: 0 for no effect and ±100 for the full control effect
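Cell-based qHTS: luciferase-tagged P. falciparum in erythrocytes (2% hematocrit, 0.05% parasitemia final) incubated with compounds for 96 hours, 37 C, 5% CO2; luciferase detection reagent then added and luminescence measured.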
Shiga inhibitor – Shiga toxin inhibition; Vero cells, Shiga toxin protein synthesis inhibition reporter; 290,000 compounds, 9.2% hits; inhibition, % at 38.7 µM; in the data active = inhibition mostly above about 28%, no sharp cut-off; inactive = mostly below about 43%; also: 0% is about no effect
CHX counter – counter-screen for Shiga toxin inhibitors: cycloheximide protein synthesis inhibition; max response, %; 300,000 compounds, 12% hits; cell reporter, cycloheximide protein synthesis inhibition counterscreen; AID 2314; in the data active = max response mostly above about 13%, no sharp cut-off; inactive = mostly below about 14%; also: read at 38.3 µM for the half of the compounds with a filed dose; 0% is about no effect
SARS PLP yeast – inhibitors of SARS-CoV papain-like protease in yeast; AID 485353; S. cerevisiae expressing SARS-CoV PLpro, growth rescue; Potency, µM (doses to about 32.9 µM), for the others: top-dose activity, positive = growth rescue, usual class: activators; 330,000 compounds, 0.19% hits; calls by dose curve; also: potency is read from the fitted curve at half-maximal effect; 0% is about no effect; nearly all actives have a fitted effect of over 55% in size
* hit, by the source's call; u = inconclusive; x = not tested or not shown; ! = not active in a repeat; [ ] = dose if it differs, or a comment. Unless noted, calls follow the shape of the dose curve; as a rule, active = well fitted curve in the direction sought with a large enough effect; inconclusive = small, poorly fitted or top-dose-only effect, or another doubt; inactive = no such curve, though single readings can be large; an effect the other way counts as inactive or inconclusive.

SMILES | Pf growth 48h | AMA1-RON2 inh | Pf growth 96h | Shiga inhibitor | CHX counter | SARS PLP yeast
COc1ccccc1C(c1nnnn1C1CCCC1)N1CCN2CCCC2C1 (stereo not given) | 13µM* | 8% | 101% | -9 | -5 | 10%
Cc1oc2cc3oc(=O)cc(C)c3cc2c1C | 51% | -4% | 34% | 24 | 22* | -2%
CC(C)CNC(=O)Cn1c(=O)c2c(ncn2CC(C)C)n(Cc2ccccc2)c1=O | u | -2% | u | -2 | 7 | 1%
CCc1ccccc1NC(=O)CNC(=O)CNC(=O)Cc1ccccc1 | 26% | -10% | 19% | x | x | -1%
Cc1cc(O)c(C(C)C)cc1NC(=O)Nc1ccc([N+](=O)[O-])cc1 | x | -4% | x | x | x | x
Cc1cc(NS(=O)(=O)c2ccc(NC(=O)Nc3cccc(Cl)c3)cc2)no1 | 39% | -2% | 9% | 4 | 1 | 9%
O=C(/C=C\c1ccccc1OC(=O)c1ccccc1F)c1cc2ccccc2o1 | 87% | u | -20% | 63 | 44* | -13%
CC(=O)Nc1ccc2c(c1)ncn2C1CCCCC1 | x | 1% | x | x | x | x
O=C(c1ccco1)N1CCN(c2ncnc3scc(-c4cccs4)c23)CC1 | 12µM* | -3% | u | -12 | -3 | -10%
CN1C(=O)C2(c3ccccc31)c1c(oc3ccccc3c1=O)C(=O)N2CCO (stereo not given) | 3% | -1% | 21% | -9 | -4 | 1%
COc1cc(/C=C2/C(=O)ON=C2c2ccccc2)ccc1O | -1% | 2% | 1% | -12 | 3 | -15%
COc1ccc(-c2csc(NC(=O)C3CC(=O)N(c4ccc5c(c4)OCCO5)C3)n2)cc1 (stereo not given) | u | -1% | 12µM* | 14 | 24* | -29%
COC(=O)c1cc2n(n1)CCN(Cc1ccc(F)cc1)C2=O | 19% | 0% | 21% | -3 | -1 | -1%
CC(C)(C)[C@H]1CCC(=O)N([C@H](CSc2ccccc2)Cc2ccccc2)CC1 | u | -4% | u | 10 | 1 | -2%
COc1cccc(OCCN2CCN(c3ncnc4c3cnn4-c3ccccc3)CC2)c1 | 12µM* | -8% | 9.3µM* | 31 | 18* | 1%
O=C(c1cc(-c2ccc(Br)cc2)nc2ccccc12)N1CCC1 | 3.3µM* | -6% | 4.1µM* | x | x | -2%
CCCCC(c1nnnn1CCOC)N1CCN(C)CC1 (stereo not given) | -5% | 7% | 7% | 5 | -1 | -18%
Cc1csc(NC(=O)Cc2c(F)cccc2Cl)n1 | 71% | 16% | 52% | x | 35* | -2%
CCCc1nnc(SCC(=O)N2CCCC(C)C2)n1CCOC (stereo not given) | -1% | 7% | u | 25 | -4 | 1%
CN1CCN(C(c2ccc(Br)cc2)c2cc(Cl)c3cccnc3c2O)CC1 (stereo not given) | 12µM* | -58% | 7.4µM* | 3 | -8 | x
COc1ccc(C(=O)c2ccc(Cl)cc2)cc1 | 71% | 16% | 41% | 75 | 26 | 7%
O=C(O)c1cnn2c1C(=O)N(Cc1cccs1)CC2 | 0% | 12% | u | 4 | -4 | 2%
COc1ccc(C(CC(=O)c2ccc(C)cc2)Nc2ccc([N+](=O)[O-])cc2)cc1 (stereo not given) | 36% | -23% | u | 19 | 28* | -3%
CC(=O)Nc1cc2nn(-c3ccccc3)nc2cc1Cl | 280% | 9% | 58% | 64* | 26* | -2%
NC(=O)c1ccc[n+]([C@H]2O[C@@H](COP(=O)([O-])OP(=O)(O)OC[C@H]3O[C@@H](n4cnc5c(N)ncnc54)[C@H](O)[C@@H]3O)[C@H](O)[C@@H]2O)c1 | 0% | 21% | 5% | x | x | -4%
SMILES | Pf growth 48h | AMA1-RON2 inh | Pf growth 96h | Shiga inhibitor | CHX counter | SARS PLP yeast
CCCN1C(=O)/C(=C2/C=Cc3ccccc3N2CC)SC1=S | u | 3.2µM* | -27% | -5 | 11 | -13%
Cc1ccc(S(=O)(=O)NN=C2CCC(C(C)(C)C)CC2)cc1[N+](=O)[O-] (stereo not given) | 1% | -6% | 33% | -12 | -3 | 0%
CN(C)Cc1c(O)ccc2c1O/C(=C\C=C\c1ccccc1)C2=O | 1.7µM* | 0% | -8% | 18 | 13* | -2%
CCn1cc(CNC(=O)c2cccc([N+](=O)[O-])c2)c(C)n1 | 16% | 4%[11.6 µM] | 372% | -8 | 20 | -25%
CC(C)[C@H](NC(=O)[C@@H]1Cc2ccccc2CN1)C(=O)Nc1ccc2c(c1)OCCO2 | -20% | -12% | u | 83* | 28* | 0%
COCC(=O)Nc1ccc(C(=O)Nc2ccccc2Cl)cc1 | 76% | x | 193% | 92* | 33* | -2%
Cn1c(C(=O)NC2CCCCC2)cc2c(=O)n(C)c3ccccc3c21 | x | -9% | 10µM* | -16 | -6 | 7%
O=C1C(Cc2ccccc2)NC(=S)N1Cc1ccccc1 (stereo not given) | 22% | 17% | -26% | -5 | 1 | 2%
CCOc1cc(S(=O)(=O)NCc2ccncc2)ccc1Cl | -41%[5.75 µM] | 0% | 15% | 2 | -3 | 0%
NS(=O)(=O)c1cccc(NC(=S)NC(=O)C23CC4CC(CC(C4)C2)C3)c1 | 7% | 15% | 44% | 66* | 23* | 10%
c1c2c(cc3sc(N4CCCCC4)nc13)OCO2 | 287% | -26% | 51% | 25 | 21 | -7%
Cn1ncc2c(NNC(=O)Cc3ccccc3)ncnc21 | 0% | 39% | 20% | -6 | -4 | -3%
NCCCC(O)(P(=O)(O)O)P(=O)(O)O | 1% | x | -6% | 10 | -4 | x
Cc1cccc(-c2nc(NCCCN(C)C)c3ccccc3n2)c1 | u | 0% | -13% | 51 | 14* | -3%
CC(=O)/C=C\c1ccccc1OC(=O)c1cc2ccccc2oc1=O | -7% | -21% | -26% | 2 | 11* | x
C/C(=N\NC(=O)C1CC1(c1ccccc1)c1ccccc1)c1cccc([N+](=O)[O-])c1 (stereo not given) | 0% | -6% | u | -6 | -3 | 1%
CCN=C1NN=C(c2cc(C)n(CCc3ccccc3)c2C)CS1 | u | 32% | u | 62* | 32* | -7%
O=C(Cc1cccs1)Nc1ccc(NC(=O)c2ccco2)cc1 | 36% | 11% | x | 60* | 24* | x
CNS(=O)(=O)c1ccc(NC(=S)Nc2ccc3c(c2)OCO3)cc1 | 21% | 25% | 2% | 55* | 29* | -1%
CS(=O)(=O)N(CC(=O)N1CCCCCC1)c1cccc(Br)c1 | 6% | 1% | 12µM* | -12 | -4 | -1%
CCN(CC)S(=O)(=O)c1ccc(N2CCOCC2)c(NC(=O)c2cc(C)cc(C)c2)c1 | 10µM* | -22% | u | -3 | -3 | -15%
O=C(c1ccc(Br)s1)N1CCc2ccccc2C1 | 46% | 18% | 37% | 152* | 49* | u

Screens deposited in PubChem by National Center for Advancing Translational Sciences (NCATS).
